From PubChem BioAssay (Tox21)
Several values for one entry are separate records, joined by “and”; a condition that tells them apart may be missing. Identical values can stand only once. Results filed as inconclusive are left out. A call without a number means that no potency is given here. Some structures have more than one record in an assay (separate samples or runs), and their calls can disagree. Activity calls are given as the source filed them. Unless noted, the call rests on the fitted dose curve; in most records, active means well fitted curve in the direction sought with a large enough effect in the repeat runs; inconclusive means weak or mixed curves; inactive means no such curve, though single readings can be large; an effect the other way counts as inactive or inconclusive.

Legend:
[1] = target: Retinoic acid receptor RXR-alpha (Homo sapiens) (UniProt P19793); test: qHTS assay to identify small molecule agonists of the RXR signaling pathway (AID 1159527; calls by dose curve; further: nearly all actives have a fitted effect of over 35% in size); details: HEK293T RXRa-UAS-bla, beta-lactamase ratio, 16 h; series mostly up to 76.8 µM
Outline: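 Agonist-mode beta-lactamase reporter assay: HEK 293T RXR-alpha-UAS-bla cells treated 16 hr at 37 C with compounds, 9-cis retinoic acid as positive control. LiveBLAzer FRET substrate, 405 nm excitation, 460/530 nm emission.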

[2] = qHTS assay to identify small molecule agonists of the RXR signaling pathway - cell viability counter screen (AID 1159529); details: RXR-alpha-bla HEK293T viability, CellTiter-Glo, 16 h; series mostly up to 76.8 µM; further: nearly all actives have a fitted effect of over 50% in size; further: potency means the concentration at half of the fitted maximal effect
Outline: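 CellTiter-Glo luminescence gave viability in the wells also read for beta-lactamase. Cells (RXR-alpha-UAS-bla HEK 293T, 2% charcoal-stripped FBS medium) had 5 hr plating, then 16 hr compound exposure at 37 C; tetraoctyl ammonium bromide served as positive control.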

[3] = qHTS assay to identify small molecule antagonists of the retinoid acid receptor (RAR) signaling pathway - cell viability counter screen (AID 1159551); details: C3RL4 cells viability, ATP luminescence (CellTiter-Glo), 6 h; series mostly up to 92.4 µM; further: nearly all actives have a fitted effect of over 35% in size; further: potency means the concentration at half of the fitted maximal effect
Outline: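 Following overnight attachment, C3RL4 reporter cells received DMSO-dissolved compounds and then retinol (1 uM final). Six hours later at 37 C, ATP content was measured by CellTiter-Glo luminescence.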

[4] = qHTS assay to identify small molecule antagonists of the retinoic acid receptor (RAR) signaling pathway (AID 1159552; further: nearly all actives have a fitted effect of over 50% in size); details: C3RL4 RARE luciferase reporter, retinol-stimulated, 6 h; series mostly up to 92.4 µM
Outline: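 Luminescent RARE reporter read-out in C3RL4 cells: 6 hr co-treatment at 37 C of test compounds with retinol at 1 uM final. Cells plated overnight beforehand; luciferase reagent incubated 30 min at room temperature before reading.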

[5] = qHTS assay to identify small molecule agonists of the retinoic acid receptor (RAR) signaling pathway (AID 1159553); details: C3RL4 RARE luciferase reporter, agonist, 6 h; series mostly up to 73.3 µM; further: potency means the concentration at half of the fitted maximal effect
Outline: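 Cell line C3RL4, RARE luciferase reporter. Treatment: compounds in DMSO, 6 hr, 37 C, 5% CO2, after overnight plating. Detection: luminescence, 30 min RT after reagent.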

[6] = qHTS assay to identify small molecule agonists of the estrogen related receptor (ERR) signaling pathway (AID 1224820); details: ERR reporter cell line, luciferase agonist mode; series mostly up to 46.1 µM
Outline: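 Quantitative HTS of the LOPAC library used NTP ERR reporter cells treated 18 h at 37 C. Signal is luminescence after One-Glo addition and a 30 min room-temperature incubation.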

[7] = test system: estrogen-related receptor alpha (ERRalpha) with PGC-1alpha coactivator, human; test: qHTS assay to identify small molecule antagonists of the estrogen related receptor signaling pathway with the pleiotropic PPARgamma coactivator (PGC) (AID 1224821; calls by dose curve;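 further: lower luminescence signal means antagonism of PGC/ERR signalling; nearly all actives have a fitted effect of over 50% in size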); details: ERR/PGC reporter cell line, luciferase, antagonist mode; series mostly up to 46.1 µM
Outline: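 Quantitative HTS for antagonism: PGC/ERR cells received compounds after 6 h attachment and were incubated 18 h at 37 C, with luminescence (One-Glo) as the endpoint.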

Retinoic acid receptor RXR-alpha (Homo sapiens), sequence (P19793 whole entry, looked up): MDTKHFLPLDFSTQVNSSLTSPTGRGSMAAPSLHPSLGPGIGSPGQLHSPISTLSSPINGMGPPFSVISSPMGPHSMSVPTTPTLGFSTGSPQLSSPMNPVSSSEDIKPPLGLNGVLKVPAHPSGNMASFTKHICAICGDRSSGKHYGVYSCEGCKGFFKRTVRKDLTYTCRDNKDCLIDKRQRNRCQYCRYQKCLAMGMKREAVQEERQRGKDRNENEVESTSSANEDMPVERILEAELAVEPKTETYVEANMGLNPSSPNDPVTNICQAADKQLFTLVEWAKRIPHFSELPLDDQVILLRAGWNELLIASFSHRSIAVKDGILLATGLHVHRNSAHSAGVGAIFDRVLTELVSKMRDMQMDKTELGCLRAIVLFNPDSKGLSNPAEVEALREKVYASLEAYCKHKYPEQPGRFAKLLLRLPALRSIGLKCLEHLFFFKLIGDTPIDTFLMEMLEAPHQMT

| Structure (SMILES) | Potency [1] | Potency [2] | Potency [3] | Potency [4] | Potency [5] | Potency [6] | Potency [7] |
| --- | --- | --- | --- | --- | --- | --- | --- |
| COCC(C)O (stereo not drawn) | inactive | inactive | inactive | – | – | – | – |
| CCOC(=O)C1OC1c1ccccc1 (stereo not drawn) | inactive | inactive | inactive | inactive | inactive | – | – |
| C=CC(=O)OCCCCCCCC(C)C | inactive | inactive | inactive | inactive | inactive | – | – |
| O=[N+]([O-])c1cc(N(CCO)CCO)ccc1NCCO | inactive | inactive | 48.5 µM (active) and 48.6 µM (active) | – | inactive | – | – |
| Cc1cc(O)c2c(c1)C(=O)c1cc(O)cc(O)c1C2=O | inactive | inactive | inactive | inactive | 9.47 µM (active) | inactive | inactive |
| CCCCC/C=C\C/C=C\CCCCCCCC(=O)OC | inactive | inactive and 34.7 µM (active) | inactive | inactive | inactive | – | – |
| CCCCC(CC)C(=O)OCCOCCOCCOC(=O)C(CC)CCCC (stereo not drawn) | inactive | inactive | inactive | inactive | inactive | – | – |
| Cc1ccc(C)c(C)c1 | inactive | inactive | inactive | inactive | inactive | – | – |
| OCCOCCOCCOCCO | inactive | inactive | inactive | – | – | – | – |
| c1ccc2[nH]cnc2c1 | inactive | inactive | inactive | inactive | inactive | – | – |
| Cn1c([N+](=O)[O-])cnc1COC(N)=O | inactive | inactive | inactive | – | inactive | – | – |
| C=C(C)C(=O)OCC(CC)(COC(=O)C(=C)C)COC(=O)C(=C)C | inactive | inactive | inactive | – | inactive | – | – |
| CCCCCCCCCCC=CC1CC(=O)OC1=O (stereo not drawn) | inactive | inactive | inactive | – | – | – | – |
| C=C(C#N)C(=O)OCC | inactive | inactive | inactive | inactive | inactive | – | – |
